# Data reported in article PMC5700166.
# Substitutions are numbered along the chain they refer to.
# Legend:
# Assay in all cases: protein-binding microarray (PBM); PBM: ~300 nM protein, 6 mM HEPES pH 7.8, 80 mM KCl, 0.5 mM EDTA, 0.5 mM EGTA, 6% glycerol, 35 ng/ul poly-dIdC, 1% milk, 1 h, room temperature; Ap Aiptasia and Nv Nematostella (sea anemones) / Co Capsaspora / Aq Amphimedon (sponge) / Dm Drosophila / Hu human; RHD is the Rel homology domain; high values mean tight binding
# Conditions in all cases: dsDNA, one strand shown
# GST-Ap-NF-kB RHD = target: T1, GST-Ap-NF-kB RHD (Exaiptasia pallida (Aiptasia), UniProt A0A913YAJ5 2-422)
# T1 sequence: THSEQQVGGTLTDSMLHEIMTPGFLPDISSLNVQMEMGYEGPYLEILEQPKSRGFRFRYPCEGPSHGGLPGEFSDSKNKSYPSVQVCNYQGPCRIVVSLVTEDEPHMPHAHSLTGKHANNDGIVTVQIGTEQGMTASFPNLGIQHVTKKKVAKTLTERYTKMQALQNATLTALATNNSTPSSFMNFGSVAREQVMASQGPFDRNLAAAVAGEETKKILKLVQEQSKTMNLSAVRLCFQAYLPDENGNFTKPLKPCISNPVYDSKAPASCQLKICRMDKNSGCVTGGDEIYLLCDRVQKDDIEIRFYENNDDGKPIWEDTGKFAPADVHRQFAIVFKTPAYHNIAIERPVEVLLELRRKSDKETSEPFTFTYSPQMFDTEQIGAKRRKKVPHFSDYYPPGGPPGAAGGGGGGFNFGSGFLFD
# [1] = target: T2, GST-Nv-NF-kB (Cys allele) (Nematostella vectensis, UniProt E5G601 2-411)
# T2 sequence: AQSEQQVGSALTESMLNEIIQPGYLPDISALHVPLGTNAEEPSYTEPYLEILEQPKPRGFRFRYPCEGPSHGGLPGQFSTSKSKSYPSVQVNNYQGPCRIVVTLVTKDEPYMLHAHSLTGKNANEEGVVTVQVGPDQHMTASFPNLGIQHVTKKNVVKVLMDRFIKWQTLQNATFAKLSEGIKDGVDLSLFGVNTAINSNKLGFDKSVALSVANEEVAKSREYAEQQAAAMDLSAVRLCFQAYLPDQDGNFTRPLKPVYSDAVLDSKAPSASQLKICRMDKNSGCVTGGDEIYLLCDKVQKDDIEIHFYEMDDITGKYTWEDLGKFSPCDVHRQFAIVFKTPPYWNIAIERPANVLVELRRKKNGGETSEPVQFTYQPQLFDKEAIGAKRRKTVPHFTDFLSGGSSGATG
# [2] = target: T3, GST-Nv-NF-kB (Ser allele) (Nematostella vectensis, UniProt A7UNT2 2-411)
# T3 sequence: T2 sequence with Q21R, C66S, S207N, E215Q, V217A, E225K, A268E, D399E
# GST-Co-NF-kB = target: T4, GST-Co-NF-kB (Capsaspora owczarzaki, UniProt F1ARL5 200-546)
# T4 sequence: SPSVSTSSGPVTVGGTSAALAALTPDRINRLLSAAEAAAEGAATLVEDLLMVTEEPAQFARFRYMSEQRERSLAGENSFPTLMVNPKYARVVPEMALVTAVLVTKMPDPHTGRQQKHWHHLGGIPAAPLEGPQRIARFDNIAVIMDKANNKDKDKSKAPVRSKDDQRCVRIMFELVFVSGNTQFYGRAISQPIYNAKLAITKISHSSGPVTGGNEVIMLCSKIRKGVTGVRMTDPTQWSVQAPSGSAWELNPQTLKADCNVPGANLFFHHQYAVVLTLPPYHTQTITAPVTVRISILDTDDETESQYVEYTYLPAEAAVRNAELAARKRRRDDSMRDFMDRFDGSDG
# GST-Dm-Relish = target: T5, GST-Dm-Relish (Drosophila melanogaster, UniProt Q94527 99-473)
# T5 sequence: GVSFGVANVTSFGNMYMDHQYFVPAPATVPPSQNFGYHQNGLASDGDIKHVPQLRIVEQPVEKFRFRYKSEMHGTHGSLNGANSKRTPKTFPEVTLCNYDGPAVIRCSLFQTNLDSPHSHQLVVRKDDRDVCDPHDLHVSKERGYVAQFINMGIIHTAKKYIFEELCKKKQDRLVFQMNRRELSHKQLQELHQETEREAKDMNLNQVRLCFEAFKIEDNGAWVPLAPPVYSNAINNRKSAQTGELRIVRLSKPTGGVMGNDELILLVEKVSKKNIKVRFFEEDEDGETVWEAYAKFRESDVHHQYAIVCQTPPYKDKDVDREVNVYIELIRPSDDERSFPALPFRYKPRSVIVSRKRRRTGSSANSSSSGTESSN
# GST-Aq-NF-kB = target: T6, GST-Aq-NF-kB (Amphimedon queenslandica, UniProt A9Y5G7 2-389)
# T6 sequence: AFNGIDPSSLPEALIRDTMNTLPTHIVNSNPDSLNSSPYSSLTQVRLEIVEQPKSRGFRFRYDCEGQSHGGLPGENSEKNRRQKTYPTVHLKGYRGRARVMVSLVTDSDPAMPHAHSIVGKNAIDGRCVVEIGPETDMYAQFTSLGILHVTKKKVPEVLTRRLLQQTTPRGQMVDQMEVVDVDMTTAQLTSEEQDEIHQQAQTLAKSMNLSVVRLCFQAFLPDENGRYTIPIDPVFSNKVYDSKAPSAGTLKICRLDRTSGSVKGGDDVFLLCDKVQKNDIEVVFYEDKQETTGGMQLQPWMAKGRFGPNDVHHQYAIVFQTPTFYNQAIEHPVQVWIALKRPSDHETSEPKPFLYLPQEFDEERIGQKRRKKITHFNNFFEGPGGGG
# GST-Hu-p50 = GST-Hu-p50 (Homo sapiens, UniProt P19838 7-356)
# Sequence of GST-Hu-p50 (P19838 7-356): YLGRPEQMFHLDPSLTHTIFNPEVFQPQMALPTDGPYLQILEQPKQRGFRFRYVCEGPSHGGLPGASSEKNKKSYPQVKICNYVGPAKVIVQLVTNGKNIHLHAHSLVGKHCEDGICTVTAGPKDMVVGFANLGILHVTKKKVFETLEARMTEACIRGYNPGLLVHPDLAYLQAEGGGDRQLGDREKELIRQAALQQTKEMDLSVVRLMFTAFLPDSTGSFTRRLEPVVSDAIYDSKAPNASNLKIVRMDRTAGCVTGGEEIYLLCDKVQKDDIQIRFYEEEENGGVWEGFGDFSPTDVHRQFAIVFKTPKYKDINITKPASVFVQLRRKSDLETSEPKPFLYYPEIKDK
Sequence,binding signal (GST-Ap-NF-kB RHD) [z-score],binding signal [1] [z-score],binding signal [2] [z-score],binding signal (GST-Co-NF-kB) [z-score],binding signal (GST-Dm-Relish) [z-score],binding signal (GST-Aq-NF-kB) [z-score],binding signal (GST-Hu-p50) [z-score]
CCGATTAACATCAGGAAAATCCCTGATGTTAATCGGGTCTTGATTCGCTTGACGCTGCTG,5.62,7.7,4.73,2.51,7.08,8.07,5.88
CCGATTAACATCAGGGAATCACATGATGTTAATCGGGTCTTGATTCGCTTGACGCTGCTG,1.95,2.66,2.47,2.22,9.15,3.28,1.14
CCGATTAACATCAGGGGGAAAGATGATGTTAATCGGGTCTTGATTCGCTTGACGCTGCTG,5.81,5.7,7.72,8.03,2.89,5.04,5.75
CCGATTAACATCAGGGGGTTTCATGATGTTAATCGGGTCTTGATTCGCTTGACGCTGCTG,8.25,7.15,7.35,2.56,8.76,6.59,6.6
CCGATTAACATCAGGGGGGAAGATGATGTTAATCGGGTCTTGATTCGCTTGACGCTGCTG,4.86,5.5,5.9,7.62,3.64,4.85,4.98
CCGATTAACATCAGATTTCCCCATGATGTTAATCGGGTCTTGATTCGCTTGACGCTGCTG,7.4,8.26,9.52,8.5,3.76,5.45,6.16
CCGATTAACATCAAGAGATCCCCTGATGTTAATCGGGTCTTGATTCGCTTGACGCTGCTG,6.49,5.71,6.22,2.3,6.47,4.97,4.57
CCGATTAACATCAGACATCCCCCTGATGTTAATCGGGTCTTGATTCGCTTGACGCTGCTG,5.54,5.65,5.36,3.71,5.06,5.17,4.88
CCGATTAACATCAGGGGCTTTTATGATGTTAATCGGGTCTTGATTCGCTTGACGCTGCTG,6.92,9.51,7.11,1.53,7.16,7.6,6.51
CCGATTAACATCAGATTTACCCCTGATGTTAATCGGGTCTTGATTCGCTTGACGCTGCTG,3.07,2.72,3.18,6.39,2.13,3.62,3.46
